DENV2 CPE – inhibitors of DENV2 cytopathic effect, primary screen, cell-based, plate reader, single concentration. DENV2-infected cells, cytopathic effect rescue. CPE inhibition, % at 9.99 µM. 1.7% of 350,000 active; in the data active = CPE inhibition above about 20%, passing the limit was not always enough; inconclusive = no clear call, values can overlap the other calls; tested in BHK-21 cells;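 note: 0% = median of neutral control wells and 100% = median of positive control wells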
RAD52 inh – RAD52 DNA annealing inhibitors, primary screen, biochemical, FRET, single point, set 2; DNA repair protein RAD52 homolog (Homo sapiens), P43351; 0.46% of 360,000 active; recombinant RAD52 DNA annealing, FRET fluorescence; inhibition, % at 18.7 µM;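 active = every replicate showing at least 50% inhibition; inconclusive = mean inhibition at least 50% but not in every replicate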
FGF22 binding – binders of human FGF22 protein, primary screen, FGF22 synaptogenesis inhibitor project, biophysical, thermal shift, single point | recombinant FGF22 thermal shift, SYPRO orange fluorescence; percent of sucrose octasulfate shift, DMSO zero | AID 651658, 2012 | 1.5% of 340,000 active | activity (Tm shift, normalised), % at 9.99 µM;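 active = mean Tm shift, scaled 0 neutral to 100 positive control, at about 1.3% or above, every replicate too, limit read from the data; inconclusive = no clear call, values can overlap the other calls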
ERAP1 HTS inh – human ERAP1 aminopeptidase inhibitors, primary screen, biochemical, single point, plate reader; Endoplasmic reticulum aminopeptidase 1 (Homo sapiens), Q9NZ08; recombinant ERAP1, Leu-AMC fluorescence, 60 min; 0.15% of 340,000 active; AID 652197, 2013; inhibition, % at 10.7 µM;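 active = mean replicate inhibition of at least 30%, or all replicates individually reaching that 30% level; inactive = mean below 30% and not every replicate reaching it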;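 note: 0% = neutral control wells and 100% = L-leucinethiol positive control wells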
AF4-AF9 inh – inhibitors of AF4 peptide binding to AF9, primary screen, biochemical, AlphaScreen, biotin-AF4 peptide, FLAG-AF9, single point | AID 651704, 2012 | 0.47% of 350,000 active | inhibition, % at 10 µM;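 active = every replicate reaching a set inhibition limit, whatever the replicate mean, cut at about 25% in these data; inconclusive = mean inhibition reaches that limit but some replicates miss it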;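 note: 0% = plate neutral control median and 100% = total signal loss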
Target sequence (P42568 whole entry, looked up): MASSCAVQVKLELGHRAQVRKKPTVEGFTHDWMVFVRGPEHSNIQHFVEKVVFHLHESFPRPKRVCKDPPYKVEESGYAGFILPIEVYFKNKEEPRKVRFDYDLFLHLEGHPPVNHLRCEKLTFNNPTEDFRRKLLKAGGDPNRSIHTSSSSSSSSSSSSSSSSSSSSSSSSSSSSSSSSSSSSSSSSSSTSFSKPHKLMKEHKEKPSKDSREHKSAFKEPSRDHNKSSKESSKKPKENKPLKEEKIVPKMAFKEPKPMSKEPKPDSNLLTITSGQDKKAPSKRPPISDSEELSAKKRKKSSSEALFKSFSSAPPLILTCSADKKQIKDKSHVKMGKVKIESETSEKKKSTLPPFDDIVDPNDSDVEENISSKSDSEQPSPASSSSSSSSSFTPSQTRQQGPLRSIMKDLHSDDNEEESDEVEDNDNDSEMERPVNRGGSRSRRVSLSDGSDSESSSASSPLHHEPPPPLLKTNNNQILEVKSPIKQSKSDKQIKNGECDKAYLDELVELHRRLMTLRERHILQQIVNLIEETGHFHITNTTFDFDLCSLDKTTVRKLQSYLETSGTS
An asterisk follows results filed as active; ? = inconclusive; · = no result given. A selection: hits, their analogues and other compounds. The true share with any hit is near 4%.

SMILES	DENV2 CPE	RAD52 inh	FGF22 binding	ERAP1 HTS inh	AF4-AF9 inh
COc1ccc(NC(=O)Nc2ccc3c(c2)CC(=O)N([C@H](C)CO)C[C@H](C)[C@@H](CN(C)S(=O)(=O)c2cn(C)cn2)O3)cc1	22*	0	0	1	-2
CSCCC(NC(=O)c1ccc(C(C)(C)C)cc1)C(=O)O (stereo not given)	3	-11	44*	1	-1
COc1ccc2c(c1)CCc1c(C(=O)NCc3ccc(F)cc3)noc1-2	-2	-8	0	2	2
Cc1cc(C)nc(NC(=S)Nc2ccc(Br)cc2Cl)c1	1	-4	43*	4	-2
COc1ccc(CN(C)C[C@@H]2Oc3c(NC(=O)c4cc(C)nn4C)cccc3C(=O)N([C@H](C)CO)C[C@@H]2C)cc1	-8	-2	0	-1	-4
Cc1[nH][nH]c(=O)c1C(c1ccc(-c2ccc(F)cc2)o1)c1c(C)[nH][nH]c1=O	5	-6	43*	-1	-20
COc1ccc2cc(CN(CC3CCCO3)C(=S)NCc3ccco3)c(=O)[nH]c2c1 (stereo not given)	-5	-122	43*	3	4
CCC(C)NC(=O)C(Sc1ccccc1)c1ccccc1 (stereo not given)	3	-6	43*	2	-2
CC(=O)N1CC2(C1)[C@H](c1ccccc1)[C@@H](CO)N2CC1CCOCC1	61*	0	0	-2	-1
O=C(C[C@@H]1C=C[C@@H](NC(=O)Nc2ccccc2F)[C@H](CO)O1)NCc1ccc(F)cc1	-5	3	0	-3	1
C[C@@H]1CCCCO[C@H](CN(C)Cc2ccc3c(c2)OCO3)[C@H](C)CN([C@@H](C)CO)C(=O)c2cc(NC(=O)Nc3cccc4ccccc34)ccc2O1	-25	·	-1	·	·
O=C(Cc1c(F)cccc1Cl)NCCN1CCOCC1	1	5	43*	2	-5
O=C(Oc1cccc(F)c1)c1ccc2c(=O)n3c(nc2c1)CCC3	?	-7	0	4	-1
COc1ccccc1C(=O)NC(=O)CSc1nncn1C	6	-7	0	-1	-2
Cc1ccc(S(=O)(=O)Nc2ccc3c(c2)C(=O)N([C@@H](C)CO)C[C@H](C)[C@@H](CN(C)S(=O)(=O)c2ccc(Cl)cc2)OCCCC[C@@H](C)O3)cc1	9	·	28*	·	·
C[C@@H]1CN([C@H](C)CO)C(=O)c2cc(-c3ccccc3)cnc2O[C@@H]1CN(C)C(=O)Nc1ccccc1F	5	23	0	-6	-18
CCCNC(=O)C1(C)CCCN(Cc2ccc(C#N)cc2)C1 (stereo not given)	48*	-8	0	-2	2
CCOC(=O)CSC1=C(C#N)C(c2ccc(Cl)cc2)CC(=O)N1 (stereo not given)	-7	-4	0	-2	-2
COc1ccc2c3c(n(C)c2c1)[C@@H](CO)N(C(=O)CN(C)C)CC31CCN(S(C)(=O)=O)CC1	4	7	·	0	3
COc1ccccc1-c1cn(CC[C@H]2CC[C@H](NC(=O)c3cnccn3)[C@H](CO)O2)nn1	-6	-9	0	-3	0
CN1CCN(C(=O)C[C@H]2CC[C@H]3[C@@H](COC[C@@H](O)CN3Cc3cccc(Cl)c3)O2)CC1	-6	9	0	1	-1
CCC(C)N(C(=O)CSc1ccc(NC(C)=O)cc1)C1CCS(=O)(=O)C1 (stereo not given)	2	0	43*	3	-9
CN1CCN(C(=O)C[C@@H]2CC[C@H]3[C@@H](COC[C@@H](O)CN3Cc3cccc(Cl)c3)O2)CC1	27*	18	0	0	-4
CCn1nc(CC(=O)O)c2ccccc2c1=O	5	2	44*	0	0
CN(C)CCNC(C(=O)Nc1cc(Cl)cc(Cl)c1)c1ccccc1 (stereo not given)	-3	13	43*	2	6
SMILES	DENV2 CPE	RAD52 inh	FGF22 binding	ERAP1 HTS inh	AF4-AF9 inh
COc1ccccc1/C=C/c1ccc2cccc(O)c2n1	-8	-7	0	-2	27*
O=C(C[C@@H]1CC[C@@H](NC(=O)c2cccc(F)c2)[C@H](CO)O1)NCCN1CCCC1	?	-3	0	1	-1
N#Cc1ccsc1NC(=O)CN1CCN(Cc2ccccc2)CC1	-5	-42	43*	-1	1
c1ccc(-c2csc(-c3ccc(-c4csnn4)cc3)n2)cc1	54*	0	0	-3	-2
C[C@@H]1CN([C@H](C)CO)C(=O)c2c(c3ccccc3n2C)-c2ccccc2CO[C@@H]1CN(C)Cc1ccc2c(c1)OCCN2C	11	45	0	-2	50*
CN(C)CCCNC(=O)C[C@H]1CC[C@@H]2[C@H](COC[C@H](O)CN2CC2CCCC2)O1	-6	6	0	-3	-1
C/C=C/c1ccc([C@@H]2[C@@H](CO)N(C(=O)C3CCC3)C23CN(S(=O)(=O)CC)C3)cc1	?	-7	·	1	2
COCCNC(=O)C(C)Oc1ccccc1 (stereo not given)	-1	-5	43*	-3	-2
CC(=O)NC[C@@H]1[C@@H](c2ccc(C3=CCCC3)cc2)[C@@H](CO)N1C(=O)CN(C)C	6	-26	·	2	1
COc1ccccc1/C=N/NC(=O)CCn1cnc2ccccc21	0	-1	44*	-3	-1
Cc1ccc(-n2nc(C)c(/C=N/NC(=O)c3cccnc3)c2Cl)cc1	-9	-20	0	1	1
Cn1cnc(S(=O)(=O)N[C@@H]2CC[C@@H](CC(=O)NCC3CC3)O[C@@H]2CO)c1	4	-8	0	-1	0
CN(C)CC(=O)Nc1ccc2c(c1)[C@@H]1C[C@H](CC(=O)NC3CCCCC3)O[C@@H](CO)[C@@H]1O2	0	5	0	-1	-2
Fc1ccc(NC(=S)NCCc2ccccn2)cc1	-4	-8	44*	0	2
O=C(C[C@@H]1CC[C@@H]2[C@H](COC[C@H](O)CN2Cc2cccc(Cl)c2)O1)N1CCOCC1	103*	-12	0	-1	-1
Cc1cc(NC(=O)Nc2cccc(C(F)(F)F)c2)n(C)n1	4	-10	0	-1	-1
C[C@H](CO)N1C[C@H](C)[C@@H](CN(C)Cc2ccccc2)Oc2c(cccc2N(C)C)C1=O	3	-1	0	-1	-6
CCCC(=O)Nc1ccc2c(c1)C(=O)N(C)C[C@H](OC)[C@@H](C)CN(Cc1cncnc1)[C@@H](C)CO2	-9	-5	·	3	-1
COc1ccc(S(=O)(=O)N(C)C[C@H]2Oc3ccc(NC(=O)CCC(F)(F)F)cc3CC(=O)N([C@@H](C)CO)C[C@@H]2C)cc1	9	23	0	-3	-3
CO[C@@H]1CN(C)C(=O)c2ccc(NS(C)(=O)=O)cc2OC[C@H](C)N(C(=O)NC(C)C)C[C@@H]1C	4	5	0	1	-1

Screening data deposited in PubChem by Broad Institute.
